Data reported in ChEMBL document CHEMBL1961873, “Compounds: GSK PKIS; Assays: Nanosyn kinase panel” (2012).

Legend:
[1] = target: T1, Inhibitor of nuclear factor kappa-B kinase subunit epsilon (Homo sapiens) (UniProt Q14164); conditions: at 1 µM;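 note: reported values are averaged percent inhibition figures against human IKKε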
T1 sequence (whole entry): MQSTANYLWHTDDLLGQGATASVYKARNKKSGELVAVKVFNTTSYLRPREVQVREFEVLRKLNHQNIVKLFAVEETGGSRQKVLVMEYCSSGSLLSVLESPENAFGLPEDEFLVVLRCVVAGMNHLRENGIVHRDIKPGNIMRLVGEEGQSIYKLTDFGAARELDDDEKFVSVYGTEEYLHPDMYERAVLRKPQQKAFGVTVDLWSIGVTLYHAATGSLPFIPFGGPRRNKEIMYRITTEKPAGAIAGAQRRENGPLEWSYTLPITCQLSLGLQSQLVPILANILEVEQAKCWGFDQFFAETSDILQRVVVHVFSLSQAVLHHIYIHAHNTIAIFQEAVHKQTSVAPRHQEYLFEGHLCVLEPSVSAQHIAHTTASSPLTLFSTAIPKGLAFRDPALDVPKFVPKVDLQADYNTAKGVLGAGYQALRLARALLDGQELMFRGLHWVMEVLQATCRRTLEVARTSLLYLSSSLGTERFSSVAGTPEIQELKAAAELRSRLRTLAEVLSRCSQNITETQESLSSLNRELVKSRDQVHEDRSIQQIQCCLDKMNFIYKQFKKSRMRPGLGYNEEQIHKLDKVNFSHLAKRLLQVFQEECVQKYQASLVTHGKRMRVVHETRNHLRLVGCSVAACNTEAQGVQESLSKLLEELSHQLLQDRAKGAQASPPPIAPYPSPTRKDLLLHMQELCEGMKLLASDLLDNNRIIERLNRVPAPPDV

[2] = target: T2, Serine/threonine-protein kinase Nek1 (Homo sapiens) (UniProt Q96PY6); conditions: at 0.1 µM
T2 sequence (whole entry): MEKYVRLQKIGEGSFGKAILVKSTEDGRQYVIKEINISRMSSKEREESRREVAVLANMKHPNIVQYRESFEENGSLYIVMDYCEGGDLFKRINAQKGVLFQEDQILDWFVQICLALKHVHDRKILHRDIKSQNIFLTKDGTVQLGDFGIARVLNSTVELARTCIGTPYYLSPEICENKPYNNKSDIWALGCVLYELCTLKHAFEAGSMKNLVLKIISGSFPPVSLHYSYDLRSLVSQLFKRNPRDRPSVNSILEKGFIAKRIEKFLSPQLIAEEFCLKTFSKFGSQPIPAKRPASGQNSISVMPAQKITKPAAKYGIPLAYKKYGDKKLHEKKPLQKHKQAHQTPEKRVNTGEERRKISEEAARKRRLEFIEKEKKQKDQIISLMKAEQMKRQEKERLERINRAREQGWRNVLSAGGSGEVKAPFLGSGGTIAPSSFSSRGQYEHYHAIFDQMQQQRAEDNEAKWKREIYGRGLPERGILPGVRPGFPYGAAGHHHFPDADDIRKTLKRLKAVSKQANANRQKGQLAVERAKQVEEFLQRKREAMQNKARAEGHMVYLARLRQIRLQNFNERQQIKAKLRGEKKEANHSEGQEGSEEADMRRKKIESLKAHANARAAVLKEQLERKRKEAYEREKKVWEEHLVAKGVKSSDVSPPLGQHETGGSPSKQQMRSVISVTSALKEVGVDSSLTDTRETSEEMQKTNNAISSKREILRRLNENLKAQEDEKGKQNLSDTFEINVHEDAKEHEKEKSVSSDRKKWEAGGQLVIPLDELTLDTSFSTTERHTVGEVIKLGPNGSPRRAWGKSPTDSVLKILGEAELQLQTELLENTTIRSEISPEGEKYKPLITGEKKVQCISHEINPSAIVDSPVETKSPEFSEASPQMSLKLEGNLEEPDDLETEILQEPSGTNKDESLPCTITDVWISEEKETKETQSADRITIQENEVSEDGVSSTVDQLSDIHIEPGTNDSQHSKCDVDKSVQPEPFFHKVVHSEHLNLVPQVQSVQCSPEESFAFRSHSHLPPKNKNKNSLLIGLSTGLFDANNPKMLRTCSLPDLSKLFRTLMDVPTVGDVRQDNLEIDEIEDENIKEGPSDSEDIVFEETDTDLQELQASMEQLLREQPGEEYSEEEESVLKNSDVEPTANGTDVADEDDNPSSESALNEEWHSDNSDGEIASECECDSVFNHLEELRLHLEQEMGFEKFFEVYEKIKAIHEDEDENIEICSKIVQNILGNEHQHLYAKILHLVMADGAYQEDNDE

[3] = target: T2, Serine/threonine-protein kinase Nek1 (Homo sapiens); conditions: at 1 µM
[4] = target: T3, Serine/threonine-protein kinase Nek2 (Homo sapiens) (UniProt P51955); conditions: at 0.1 µM
T3 sequence (whole entry): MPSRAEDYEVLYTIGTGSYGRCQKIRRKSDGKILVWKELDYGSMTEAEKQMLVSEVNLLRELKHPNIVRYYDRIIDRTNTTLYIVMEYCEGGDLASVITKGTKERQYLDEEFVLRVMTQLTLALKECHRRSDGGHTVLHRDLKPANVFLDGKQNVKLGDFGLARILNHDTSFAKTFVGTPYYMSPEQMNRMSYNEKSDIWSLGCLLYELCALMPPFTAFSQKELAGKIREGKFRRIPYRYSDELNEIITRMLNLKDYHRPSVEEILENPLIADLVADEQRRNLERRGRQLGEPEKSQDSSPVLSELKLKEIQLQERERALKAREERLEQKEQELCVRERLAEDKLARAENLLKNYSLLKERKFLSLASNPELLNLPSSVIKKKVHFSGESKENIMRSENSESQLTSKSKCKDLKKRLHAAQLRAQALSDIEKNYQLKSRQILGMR

[5] = target: T3, Serine/threonine-protein kinase Nek2 (Homo sapiens); conditions: at 1 µM
[6] = target: Serine/threonine-protein kinase Nek6 (Homo sapiens) (UniProt Q9HC98); conditions: at 0.1 µM
[7] = target: Serine/threonine-protein kinase Nek6 (Homo sapiens) (UniProt Q9HC98); conditions: at 1 µM
[8] = target: Serine/threonine-protein kinase Nek7 (Homo sapiens) (UniProt Q8TDX7); conditions: at 0.1 µM
[9] = target: Serine/threonine-protein kinase Nek7 (Homo sapiens) (UniProt Q8TDX7); conditions: at 1 µM
[10] = target: T4, Serine/threonine-protein kinase Nek9 (Homo sapiens) (UniProt Q8TD19); conditions: at 0.1 µM
T4 sequence (whole entry): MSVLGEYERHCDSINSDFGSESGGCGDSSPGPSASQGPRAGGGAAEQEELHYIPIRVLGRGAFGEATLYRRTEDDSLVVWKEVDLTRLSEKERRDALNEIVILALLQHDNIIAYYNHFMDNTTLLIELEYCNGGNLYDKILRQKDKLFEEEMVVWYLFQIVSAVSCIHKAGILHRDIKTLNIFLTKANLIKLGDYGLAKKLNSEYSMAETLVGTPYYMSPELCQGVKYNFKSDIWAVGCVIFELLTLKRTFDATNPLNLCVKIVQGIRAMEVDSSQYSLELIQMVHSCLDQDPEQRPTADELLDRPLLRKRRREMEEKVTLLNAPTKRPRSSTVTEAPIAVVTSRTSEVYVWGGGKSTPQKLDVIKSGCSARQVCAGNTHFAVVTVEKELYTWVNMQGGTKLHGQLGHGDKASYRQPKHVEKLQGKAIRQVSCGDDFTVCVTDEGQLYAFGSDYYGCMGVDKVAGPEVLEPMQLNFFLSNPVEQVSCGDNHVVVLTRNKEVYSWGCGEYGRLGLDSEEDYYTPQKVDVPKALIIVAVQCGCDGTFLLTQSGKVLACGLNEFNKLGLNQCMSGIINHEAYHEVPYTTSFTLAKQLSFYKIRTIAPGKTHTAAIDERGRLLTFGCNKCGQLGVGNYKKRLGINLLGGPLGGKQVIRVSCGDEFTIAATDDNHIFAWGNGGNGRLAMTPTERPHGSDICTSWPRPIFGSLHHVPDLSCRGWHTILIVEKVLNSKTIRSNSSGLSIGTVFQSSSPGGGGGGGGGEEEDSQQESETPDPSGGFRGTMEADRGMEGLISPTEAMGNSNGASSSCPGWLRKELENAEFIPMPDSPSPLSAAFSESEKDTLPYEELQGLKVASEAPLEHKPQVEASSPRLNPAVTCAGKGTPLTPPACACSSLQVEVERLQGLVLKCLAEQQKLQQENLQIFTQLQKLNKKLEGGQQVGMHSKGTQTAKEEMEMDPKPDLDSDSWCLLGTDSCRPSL

[11] = target: T4, Serine/threonine-protein kinase Nek9 (Homo sapiens); conditions: at 1 µM
[12] = target: Serine/threonine-protein kinase PLK1 (Homo sapiens) (UniProt P53350); conditions: at 0.1 µM
[13] = target: Serine/threonine-protein kinase PLK1 (Homo sapiens) (UniProt P53350); conditions: at 1 µM
[14] = target: T5, Dual specificity protein kinase TTK (Homo sapiens) (UniProt P33981); conditions: at 0.1 µM
T5 sequence (whole entry): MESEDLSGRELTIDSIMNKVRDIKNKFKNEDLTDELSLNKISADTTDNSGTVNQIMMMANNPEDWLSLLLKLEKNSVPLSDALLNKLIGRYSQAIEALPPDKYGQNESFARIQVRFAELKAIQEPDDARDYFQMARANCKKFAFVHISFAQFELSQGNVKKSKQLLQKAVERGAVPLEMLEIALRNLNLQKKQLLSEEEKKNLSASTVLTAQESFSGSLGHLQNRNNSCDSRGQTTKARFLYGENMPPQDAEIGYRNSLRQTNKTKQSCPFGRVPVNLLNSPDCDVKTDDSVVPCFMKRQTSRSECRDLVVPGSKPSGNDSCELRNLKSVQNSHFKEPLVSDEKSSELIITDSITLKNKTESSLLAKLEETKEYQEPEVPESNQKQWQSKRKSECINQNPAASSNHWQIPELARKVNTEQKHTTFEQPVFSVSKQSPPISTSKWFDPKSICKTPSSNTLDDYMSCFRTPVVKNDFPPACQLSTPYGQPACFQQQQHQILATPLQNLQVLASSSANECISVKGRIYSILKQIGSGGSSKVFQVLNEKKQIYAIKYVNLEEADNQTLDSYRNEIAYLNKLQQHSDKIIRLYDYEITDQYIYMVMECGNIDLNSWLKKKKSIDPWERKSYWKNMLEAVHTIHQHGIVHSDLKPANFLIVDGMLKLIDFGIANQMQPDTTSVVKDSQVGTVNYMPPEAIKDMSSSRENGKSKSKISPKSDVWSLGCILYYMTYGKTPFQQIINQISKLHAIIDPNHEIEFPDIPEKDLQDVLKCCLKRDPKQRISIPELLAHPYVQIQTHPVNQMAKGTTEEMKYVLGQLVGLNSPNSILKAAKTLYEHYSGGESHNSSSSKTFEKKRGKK

[15] = test system: T6, Receptor-type tyrosine-protein kinase FLT3 (Homo sapiens), P36888 [D835Y]; conditions: at 1 µM
T6 sequence (whole entry): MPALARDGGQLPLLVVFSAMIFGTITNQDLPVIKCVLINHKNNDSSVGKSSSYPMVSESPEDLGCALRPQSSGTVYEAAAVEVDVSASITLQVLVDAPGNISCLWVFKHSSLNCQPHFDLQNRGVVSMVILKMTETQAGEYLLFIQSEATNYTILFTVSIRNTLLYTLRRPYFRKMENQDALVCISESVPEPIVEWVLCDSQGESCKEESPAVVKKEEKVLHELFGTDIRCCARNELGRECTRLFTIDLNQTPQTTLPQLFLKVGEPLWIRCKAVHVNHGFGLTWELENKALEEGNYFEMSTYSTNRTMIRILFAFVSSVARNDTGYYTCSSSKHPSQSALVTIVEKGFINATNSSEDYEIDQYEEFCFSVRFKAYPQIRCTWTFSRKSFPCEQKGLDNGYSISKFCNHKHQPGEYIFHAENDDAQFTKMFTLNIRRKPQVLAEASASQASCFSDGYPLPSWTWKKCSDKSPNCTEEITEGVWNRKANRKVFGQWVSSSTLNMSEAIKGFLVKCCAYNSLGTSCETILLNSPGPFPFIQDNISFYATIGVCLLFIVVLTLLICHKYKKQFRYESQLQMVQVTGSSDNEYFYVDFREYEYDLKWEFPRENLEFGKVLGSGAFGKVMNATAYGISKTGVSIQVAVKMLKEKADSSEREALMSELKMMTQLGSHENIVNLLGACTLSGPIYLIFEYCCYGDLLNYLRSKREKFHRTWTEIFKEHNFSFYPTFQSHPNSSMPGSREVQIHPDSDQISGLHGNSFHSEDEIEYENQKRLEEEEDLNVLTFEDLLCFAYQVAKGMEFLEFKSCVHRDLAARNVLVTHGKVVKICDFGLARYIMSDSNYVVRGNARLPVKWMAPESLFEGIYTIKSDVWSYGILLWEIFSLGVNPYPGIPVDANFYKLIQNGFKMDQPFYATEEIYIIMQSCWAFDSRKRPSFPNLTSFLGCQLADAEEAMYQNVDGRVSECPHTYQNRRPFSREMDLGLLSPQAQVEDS

[16] = target: Vascular endothelial growth factor receptor 3 (Homo sapiens) (UniProt P35916); conditions: at 0.1 µM
[17] = target: Vascular endothelial growth factor receptor 3 (Homo sapiens) (UniProt P35916); conditions: at 1 µM
[18] = target: Macrophage colony-stimulating factor 1 receptor (Homo sapiens) (UniProt P07333); conditions: at 0.1 µM
[19] = target: Macrophage colony-stimulating factor 1 receptor (Homo sapiens) (UniProt P07333); conditions: at 1 µM
[20] = target: Tyrosine-protein kinase Fyn (Homo sapiens) (UniProt P06241); conditions: at 0.1 µM
Sequence of Tyrosine-protein kinase Fyn (Homo sapiens) (P06241 2-537 limits assumed): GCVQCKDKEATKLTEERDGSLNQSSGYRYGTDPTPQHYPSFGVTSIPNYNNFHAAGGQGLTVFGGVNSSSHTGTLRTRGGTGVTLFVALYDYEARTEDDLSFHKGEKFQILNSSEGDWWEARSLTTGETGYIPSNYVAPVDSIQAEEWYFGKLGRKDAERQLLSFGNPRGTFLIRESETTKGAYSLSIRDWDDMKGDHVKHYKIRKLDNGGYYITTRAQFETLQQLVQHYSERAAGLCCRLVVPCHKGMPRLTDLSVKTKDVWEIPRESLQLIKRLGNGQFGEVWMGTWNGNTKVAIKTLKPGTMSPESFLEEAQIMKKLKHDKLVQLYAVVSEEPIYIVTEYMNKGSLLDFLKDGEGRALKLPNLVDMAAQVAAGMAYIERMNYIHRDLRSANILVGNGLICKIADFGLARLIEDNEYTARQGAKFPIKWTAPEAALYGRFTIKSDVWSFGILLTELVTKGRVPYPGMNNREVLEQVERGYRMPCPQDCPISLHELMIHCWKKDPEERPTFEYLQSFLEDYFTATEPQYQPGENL

Sequence of Vascular endothelial growth factor receptor 3 (Homo sapiens) (P35916 whole entry): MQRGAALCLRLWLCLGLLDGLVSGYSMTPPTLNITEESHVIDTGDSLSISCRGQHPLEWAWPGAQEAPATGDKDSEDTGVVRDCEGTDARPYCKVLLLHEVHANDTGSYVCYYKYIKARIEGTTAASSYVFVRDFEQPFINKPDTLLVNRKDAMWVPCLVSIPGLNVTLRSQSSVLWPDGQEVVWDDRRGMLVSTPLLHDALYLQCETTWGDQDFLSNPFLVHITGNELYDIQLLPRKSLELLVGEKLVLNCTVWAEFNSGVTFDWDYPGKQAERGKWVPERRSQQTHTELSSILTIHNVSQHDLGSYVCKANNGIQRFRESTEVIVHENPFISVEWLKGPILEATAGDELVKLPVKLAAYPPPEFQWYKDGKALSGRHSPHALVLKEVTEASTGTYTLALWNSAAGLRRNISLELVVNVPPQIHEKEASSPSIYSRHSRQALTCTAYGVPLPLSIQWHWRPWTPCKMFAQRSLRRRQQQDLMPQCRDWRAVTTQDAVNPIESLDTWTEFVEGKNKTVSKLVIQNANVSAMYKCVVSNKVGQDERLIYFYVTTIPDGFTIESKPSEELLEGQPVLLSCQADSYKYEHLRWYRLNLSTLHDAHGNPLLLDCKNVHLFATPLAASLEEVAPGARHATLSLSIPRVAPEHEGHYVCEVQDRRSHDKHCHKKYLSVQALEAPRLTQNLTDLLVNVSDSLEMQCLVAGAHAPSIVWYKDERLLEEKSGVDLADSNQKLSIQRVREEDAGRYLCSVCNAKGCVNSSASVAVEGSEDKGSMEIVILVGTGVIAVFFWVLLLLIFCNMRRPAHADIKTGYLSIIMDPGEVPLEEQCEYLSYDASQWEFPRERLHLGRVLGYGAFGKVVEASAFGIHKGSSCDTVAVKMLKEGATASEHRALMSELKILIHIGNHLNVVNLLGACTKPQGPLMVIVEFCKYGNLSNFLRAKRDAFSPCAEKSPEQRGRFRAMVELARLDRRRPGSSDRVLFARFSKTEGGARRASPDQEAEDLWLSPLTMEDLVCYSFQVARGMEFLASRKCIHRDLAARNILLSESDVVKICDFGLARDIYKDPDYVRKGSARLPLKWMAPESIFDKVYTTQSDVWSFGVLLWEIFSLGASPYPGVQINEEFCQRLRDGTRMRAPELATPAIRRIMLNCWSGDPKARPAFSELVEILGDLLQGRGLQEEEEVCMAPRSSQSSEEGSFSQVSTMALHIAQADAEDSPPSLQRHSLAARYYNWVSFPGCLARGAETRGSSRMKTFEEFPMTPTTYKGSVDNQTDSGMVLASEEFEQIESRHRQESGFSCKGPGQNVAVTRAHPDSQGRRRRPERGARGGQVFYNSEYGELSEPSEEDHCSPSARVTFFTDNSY
Sequence of Serine/threonine-protein kinase Nek6 (Homo sapiens) (Q9HC98 whole entry): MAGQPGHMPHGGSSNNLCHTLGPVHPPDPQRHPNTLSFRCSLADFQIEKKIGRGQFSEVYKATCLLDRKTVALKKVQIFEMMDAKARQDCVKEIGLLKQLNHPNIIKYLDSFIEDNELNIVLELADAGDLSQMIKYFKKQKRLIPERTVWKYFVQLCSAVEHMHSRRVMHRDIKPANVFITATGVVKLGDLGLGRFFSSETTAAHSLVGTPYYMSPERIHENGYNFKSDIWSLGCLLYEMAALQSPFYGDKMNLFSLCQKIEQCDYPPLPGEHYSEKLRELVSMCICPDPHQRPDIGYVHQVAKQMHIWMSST
Sequence of Serine/threonine-protein kinase PLK1 (Homo sapiens) (P53350 whole entry): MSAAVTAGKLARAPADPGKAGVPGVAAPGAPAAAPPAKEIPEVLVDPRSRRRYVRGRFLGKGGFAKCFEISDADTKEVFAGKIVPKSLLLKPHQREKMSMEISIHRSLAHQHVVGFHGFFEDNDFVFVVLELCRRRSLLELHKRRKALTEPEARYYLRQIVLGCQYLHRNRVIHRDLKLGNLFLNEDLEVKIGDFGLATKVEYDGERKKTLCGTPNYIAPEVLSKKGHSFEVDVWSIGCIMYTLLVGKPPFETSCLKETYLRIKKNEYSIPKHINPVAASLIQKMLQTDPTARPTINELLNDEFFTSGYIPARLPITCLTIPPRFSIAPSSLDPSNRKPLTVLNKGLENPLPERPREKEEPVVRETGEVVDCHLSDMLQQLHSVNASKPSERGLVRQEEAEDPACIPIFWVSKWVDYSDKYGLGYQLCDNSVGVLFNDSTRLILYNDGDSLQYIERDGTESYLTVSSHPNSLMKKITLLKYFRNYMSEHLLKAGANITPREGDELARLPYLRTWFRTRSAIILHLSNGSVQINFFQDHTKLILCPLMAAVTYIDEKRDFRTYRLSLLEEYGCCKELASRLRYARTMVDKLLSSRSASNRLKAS
Sequence of Serine/threonine-protein kinase Nek7 (Homo sapiens) (Q8TDX7 whole entry, looked up): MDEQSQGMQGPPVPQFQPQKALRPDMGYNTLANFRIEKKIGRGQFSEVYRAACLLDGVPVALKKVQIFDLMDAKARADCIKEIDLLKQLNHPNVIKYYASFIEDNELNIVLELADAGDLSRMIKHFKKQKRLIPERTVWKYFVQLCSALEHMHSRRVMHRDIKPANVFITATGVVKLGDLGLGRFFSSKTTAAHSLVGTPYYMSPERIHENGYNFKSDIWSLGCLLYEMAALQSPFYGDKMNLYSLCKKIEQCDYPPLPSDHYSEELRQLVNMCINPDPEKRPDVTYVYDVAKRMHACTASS
Sequence of Macrophage colony-stimulating factor 1 receptor (Homo sapiens) (P07333 whole entry): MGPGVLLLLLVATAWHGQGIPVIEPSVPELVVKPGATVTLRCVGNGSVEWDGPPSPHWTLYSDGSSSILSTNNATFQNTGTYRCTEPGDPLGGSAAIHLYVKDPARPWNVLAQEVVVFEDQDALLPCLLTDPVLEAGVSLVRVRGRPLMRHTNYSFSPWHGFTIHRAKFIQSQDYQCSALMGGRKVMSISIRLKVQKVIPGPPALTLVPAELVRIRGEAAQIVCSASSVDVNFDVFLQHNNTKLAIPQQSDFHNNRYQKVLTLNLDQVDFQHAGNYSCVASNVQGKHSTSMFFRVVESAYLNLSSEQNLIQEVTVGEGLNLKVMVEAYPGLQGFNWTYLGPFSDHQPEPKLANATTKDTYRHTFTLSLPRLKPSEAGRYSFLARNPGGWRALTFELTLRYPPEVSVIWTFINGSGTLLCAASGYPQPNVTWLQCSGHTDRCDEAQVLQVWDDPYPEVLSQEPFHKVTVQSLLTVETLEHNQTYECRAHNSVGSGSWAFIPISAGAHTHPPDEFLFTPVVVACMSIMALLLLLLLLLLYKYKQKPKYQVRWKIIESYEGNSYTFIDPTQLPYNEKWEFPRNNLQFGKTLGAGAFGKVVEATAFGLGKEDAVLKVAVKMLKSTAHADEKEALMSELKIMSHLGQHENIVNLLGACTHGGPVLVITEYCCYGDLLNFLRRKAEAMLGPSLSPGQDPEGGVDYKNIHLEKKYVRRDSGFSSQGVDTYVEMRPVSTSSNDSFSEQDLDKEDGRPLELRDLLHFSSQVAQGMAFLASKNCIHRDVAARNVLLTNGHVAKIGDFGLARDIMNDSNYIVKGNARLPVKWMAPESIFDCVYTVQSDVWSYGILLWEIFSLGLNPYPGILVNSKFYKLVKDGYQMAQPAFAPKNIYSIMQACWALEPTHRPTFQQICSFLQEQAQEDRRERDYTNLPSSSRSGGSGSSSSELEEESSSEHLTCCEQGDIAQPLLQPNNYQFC

Compound | inhibition [1] | inhibition [2] | inhibition [3] | inhibition [4] | inhibition [5] | inhibition [6] | inhibition [7] | inhibition [8] | inhibition [9] | inhibition [10] | inhibition [11] | inhibition [12] | inhibition [13] | inhibition [14] | inhibition [15] | inhibition [16] | inhibition [17] | inhibition [18] | inhibition [19] | inhibition [20]
CC(C)c1ccc2c(c1)NC(=O)/C2=N/Nc1ccc(S(N)(=O)=O)cc1 | -1.41% | 0.8% | -0.15% | 1.08% | 0.29% | 1.12% | 2.08% | -0.24% | 1.29% | 2.87% | 4.79% | 2.6% | 1.38% | 2.93% | 3.33% | 1.38% | 5.37% | 5.18% | 34.6% | 2.02%
Cc1cc(O)cc(C)c1/C=C/c1cncc(C(=O)N(C)C)c1 | 2.2% | 2.11% | 5.18% | 2.6% | 3.87% | 2.43% | 0.38% | 3.87% | 4.65% | 11.4% | 4.45% | 5.15% | 3.62% | 1.2% | 5.04% | 4.71% | 3.92% | 1.52% | 5.32% | 3.23%
